Laboratory results published in PubChem BioAssay (NCI).
Compounds without any hit were thinned out: in the full panel of roughly 83,000, 20% have a hit.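 For each line, cells grew in 96-well plates with the test compound present at a single concentration for 48 hours.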 Calls of active or inactive are those of the source. Rule for the calls: active = growth percent below 10; inactive = the rest.

Key:
Test in all cases: NCI-60 one-dose screen, 48 h (100 = growth as untreated, 0 = no growth, -100 = all killed)
Details in all cases: 10 µM unless noted
SR leukemia = tested on: SR leukemia
RPMI-8226 leukemia = tested on: RPMI-8226 leukemia
OVCAR-8 ovarian = tested on: OVCAR-8 ovarian
OVCAR-5 ovarian = tested on: OVCAR-5 ovarian
OVCAR-4 ovarian = tested on: OVCAR-4 ovarian
SK-OV-3 ovarian = tested on: SK-OV-3 ovarian
IGROV1 ovarian = tested on: IGROV1 ovarian
OVCAR-3 ovarian = tested on: OVCAR-3 ovarian
HS 578T breast = tested on: HS 578T breast
NCI/ADR-RES ovarian = tested on: NCI/ADR-RES ovarian
T-47D breast = tested on: T-47D breast
BT-549 breast = tested on: BT-549 breast
MDA-MB-435 melanoma = tested on: MDA-MB-435 melanoma
SW-620 colon = tested on: SW-620 colon
MCF7 breast = tested on: MCF7 breast
HCT-116 colon = tested on: HCT-116 colon
HCC-2998 colon = tested on: HCC-2998 colon
KM12 colon = tested on: KM12 colon

| Structure (SMILES) | growth (SR leukemia) | growth (RPMI-8226 leukemia) | growth (OVCAR-8 ovarian) | growth (OVCAR-5 ovarian) | growth (OVCAR-4 ovarian) | growth (SK-OV-3 ovarian) | growth (IGROV1 ovarian) | growth (OVCAR-3 ovarian) | growth (HS 578T breast) | growth (NCI/ADR-RES ovarian) | growth (T-47D breast) | growth (BT-549 breast) | growth (MDA-MB-435 melanoma) | growth (SW-620 colon) | growth (MCF7 breast) | growth (HCT-116 colon) | growth (HCC-2998 colon) | growth (KM12 colon) |
| --- | --- | --- | --- | --- | --- | --- | --- | --- | --- | --- | --- | --- | --- | --- | --- | --- | --- | --- |
| CC1(C)CC[C@]23CC[C@]4(C)[C@H](CC[C@@H]5[C@@]6(C)CCCN(CO)C(C)(C)[C@@H]6CC[C@]54C)[C@H]2[C@H]1OC3 | 1.43% (active) | 21.8% (inactive) | 101% (inactive) | 95.9% (inactive) | 85.6% (inactive) | 118% (inactive) | 69% (inactive) | 66.6% (inactive) | 91.3% (inactive) | 101% (inactive) | 57.3% (inactive) | 85.5% (inactive) | 88.7% (inactive) | 9.58% (active) | 17.1% (inactive) | 22.1% (inactive) | 3.53% (active) | 56.4% (inactive) |
| Nc1ccccc1NC(=O)c1ccc(NC(=O)C/C=C/c2cccnc2)cc1 | 30.7% (inactive) | 6.76% (active) | 26.3% (inactive) | 29.7% (inactive) | 39.8% (inactive) | 44.5% (inactive) | 23.3% (inactive) | 33.2% (inactive) | 30.3% (inactive) | 50.8% (inactive) | 12.2% (inactive) | 25.1% (inactive) | 26.3% (inactive) | 15.7% (inactive) | 17.4% (inactive) | -29.3% (active) | 9.69% (active) | 33.2% (inactive) |
| COc1cc2nc(Cl)nc(Nc3cccc(C4=Nc5c(N)nc(N)nc5NC(c5ccccc5)C4)c3)c2cc1OC (stereo not given) | -1.18% (active) | 49% (inactive) | 67.2% (inactive) | 110% (inactive) | 96.7% (inactive) | 121% (inactive) | 86.7% (inactive) | 77.7% (inactive) | 96.4% (inactive) | 94.1% (inactive) | 67.5% (inactive) | 81.6% (inactive) | 101% (inactive) | 85.4% (inactive) | 70.5% (inactive) | 74.6% (inactive) | 94.3% (inactive) | 78.3% (inactive) |
| O=S(=O)(NCCCNc1nccc(-c2[nH]c(-c3ccccc3)nc2-c2ccc(Cl)c(O)c2)n1)c1cccc2ccccc12 | 17.8% (inactive) | 9.64% (active) | 27.1% (inactive) | 67.1% (inactive) | 56.9% (inactive) | 68.5% (inactive) | 28.7% (inactive) | 18.7% (inactive) | 44% (inactive) | 34.6% (inactive) | 21.9% (inactive) | 46% (inactive) | 16.6% (inactive) | 34.1% (inactive) | 16.4% (inactive) | 16.3% (inactive) | 70% (inactive) | 21.5% (inactive) |
| Cc1c(Cl)cccc1S(=O)(=O)Nc1ccc2c(c1)C(=O)N(C1CCC(=O)NC1=O)C2=O (stereo not given) | 97.1% (inactive) | 84.5% (inactive) | 47.8% (inactive) | 97.3% (inactive) | 69.1% (inactive) | 106% (inactive) | 64.1% (inactive) | 105% (inactive) | 67.3% (inactive) | 73.3% (inactive) | 44% (inactive) | 63.9% (inactive) | 96.2% (inactive) | 44.8% (inactive) | 88.2% (inactive) | 107% (inactive) | 67.9% (inactive) | 92.2% (inactive) |
| COc1ccc(C2CC(c3cccc(Nc4nc(Cl)nc5cc(OC)c(OC)cc45)c3)=Nc3c(N)nc(N)nc3N2)cc1 (stereo not given) | 3.81% (active) | 38.4% (inactive) | 70.1% (inactive) | 111% (inactive) | 96.6% (inactive) | 121% (inactive) | 92.5% (inactive) | 75.3% (inactive) | 94.4% (inactive) | 92.3% (inactive) | 81.7% (inactive) | 81.4% (inactive) | 83.5% (inactive) | 74% (inactive) | 74.4% (inactive) | 46.3% (inactive) | 83.4% (inactive) | 57.1% (inactive) |
| O=C(CCn1c[n+](CC(=O)c2ccc(F)cc2)c2ccccc21)Nc1cccc2cccnc12 | 79.5% (inactive) | 35.1% (inactive) | 86.9% (inactive) | 79.6% (inactive) | 52.3% (inactive) | 88.2% (inactive) | 39.4% (inactive) | 55.4% (inactive) | 84.5% (inactive) | 96.5% (inactive) | 53.9% (inactive) | 69.9% (inactive) | 79% (inactive) | 92.3% (inactive) | 68% (inactive) | 53.1% (inactive) | 87% (inactive) | 76% (inactive) |
| NC(N)=Nc1ccc(Oc2cccc(NC(N)=Nc3ccc(I)cc3F)c2)cn1 | 7.24% (active) | 34.1% (inactive) | 77.6% (inactive) | 49% (inactive) | 66.6% (inactive) | 67.2% (inactive) | 39.7% (inactive) | 41.7% (inactive) | 53.3% (inactive) | 95.2% (inactive) | 26.1% (inactive) | 89.5% (inactive) | 68.3% (inactive) | 76.3% (inactive) | 7.64% (active) | 58.2% (inactive) | 70.9% (inactive) | 47.7% (inactive) |
| COc1ccccc1N1CCN(C2=CC(=O)C(C)=C(C)C2=O)CC1 | 119% (inactive) | 101% (inactive) | 100% (inactive) | 107% (inactive) | 93.2% (inactive) | 109% (inactive) | 112% (inactive) | 110% (inactive) | 103% (inactive) | 98.6% (inactive) | 91.1% (inactive) | 104% (inactive) | 106% (inactive) | 105% (inactive) | 83.5% (inactive) | 106% (inactive) | 110% (inactive) | 105% (inactive) |
| NS(=O)(=O)c1ccc(-n2cc(CN3CCCCC3)nn2)cc1 | 93.7% (inactive) | 107% (inactive) | 105% (inactive) | 105% (inactive) | 105% (inactive) | 122% (inactive) | 104% (inactive) | 113% (inactive) | 100% (inactive) | 109% (inactive) | 110% (inactive) | 108% (inactive) | 106% (inactive) | 106% (inactive) | 96.9% (inactive) | 107% (inactive) | 106% (inactive) | 95.3% (inactive) |
| O=C(NCCn1ccnc1)c1ccc(-c2nc3ccc4[nH]ncc4c3c3c2CCCC3)cc1 | 2.67% (active) | 77.6% (inactive) | 77.2% (inactive) | 93.9% (inactive) | 66.3% (inactive) | 63.1% (inactive) | 62.8% (inactive) | 36.7% (inactive) | 2.42% (active) | 102% (inactive) | 56% (inactive) | 44.2% (inactive) | -1.93% (active) | 57.4% (inactive) | 20.5% (inactive) | 37% (inactive) | 81.6% (inactive) | 26% (inactive) |
| COc1cc(-c2nc(SCCC(C)C)nc(NNC(=O)c3ccncc3)c2C#N)cc(OC)c1OC | 105% (inactive) | 100% (inactive) | 70% (inactive) | 61% (inactive) | 90.6% (inactive) | 31.9% (inactive) | 2.47% (active) | 73.5% (inactive) | 8.27% (active) | 74.1% (inactive) | 43% (inactive) | 104% (inactive) | 90.1% (inactive) | 110% (inactive) | 74.7% (inactive) | 84.5% (inactive) | 92.1% (inactive) | 86.5% (inactive) |
| O=C(CNc1nc(-c2cccc([N+](=O)[O-])c2)cs1)Nc1cccc([N+](=O)[O-])c1 | 2.66% (active) | -18.8% (active) | -3.29% (active) | -12.9% (active) | 5.36% (active) | -23.9% (active) | -28.3% (active) | 5.33% (active) | -11.8% (active) | -11.4% (active) | -5.2% (active) | 15.2% (inactive) | -15.5% (active) | 1.81% (active) | -1.07% (active) | -8.55% (active) | -55.9% (active) | 4.12% (active) |
| CS(=O)(=O)c1ccc(-c2nn(-c3ccccc3)cc2/C=N/NC(=O)c2nc(N)n[nH]2)cc1 | 69.7% (inactive) | 83.3% (inactive) | 101% (inactive) | 94.8% (inactive) | 103% (inactive) | 112% (inactive) | 90.8% (inactive) | 97.1% (inactive) | 111% (inactive) | 98.9% (inactive) | 101% (inactive) | 103% (inactive) | 91.9% (inactive) | 88.4% (inactive) | 88.3% (inactive) | 94.8% (inactive) | 117% (inactive) | 94.7% (inactive) |
| NC(N)=Nc1ccc(Oc2cccc(NC(N)=Nc3ccc(Cl)c(C(F)(F)F)c3)c2)cc1 | 7.43% (active) | 41.4% (inactive) | 66.8% (inactive) | 48.1% (inactive) | 62.4% (inactive) | 54.9% (inactive) | -10.5% (active) | 30.8% (inactive) | 35.8% (inactive) | 95.4% (inactive) | 57.9% (inactive) | 43.8% (inactive) | 62.9% (inactive) | 57% (inactive) | 42% (inactive) | 44.9% (inactive) | 66.2% (inactive) | 26.2% (inactive) |
